From PubChem BioAssay (NCATS)
Results filed as inconclusive are left out. Activity calls are given as the source filed them. Unless noted, calls follow the shape of the dose curve; as a rule, active = well fitted curve in the direction sought with a large enough effect; inconclusive = small, poorly fitted or top-dose-only effect, or another doubt; inactive = no such curve, though single readings can be large; an effect the other way counts as inactive or inconclusive.

Legend:
[1] = Primary qHTS for inhibitors of nuclear receptor binding SET domain protein 2 (NSD2) in an isogenic RCH-ACV NSD2 p.E1099K mutant (9B) (AID 1645876); also: nearly all actives have a fitted effect of over 70% in size; also: potency is read from the fitted curve at half-maximal effect
[2] = Primary qHTS for inhibitors of nuclear receptor binding SET domain protein 2 (NSD2) in an RCH-ACV wild type WT cells (2C) (AID 1645877); also: nearly all actives have a fitted effect of over 70% in size; also: potency is read from the fitted curve at half-maximal effect
[3] = biological target: Glutathione peroxidase 1 (Homo sapiens) (UniProt P07203); test: Primary qHTS Assay for Inhibitors of Recombinant Selenoprotein Glutathione Peroxidase 1 (GPX1) (AID 1845191); also: nearly all actives have a fitted effect of over 65% in size
Sequence of Glutathione peroxidase 1 (Homo sapiens) (P07203 whole entry, looked up): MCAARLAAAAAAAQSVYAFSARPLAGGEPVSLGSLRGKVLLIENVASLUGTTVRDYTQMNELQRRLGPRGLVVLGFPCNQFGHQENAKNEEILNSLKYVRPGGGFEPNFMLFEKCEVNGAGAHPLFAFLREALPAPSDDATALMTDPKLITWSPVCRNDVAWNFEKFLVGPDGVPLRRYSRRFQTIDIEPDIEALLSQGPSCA
Outline: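 GPX1 10 nM, GR 100 nM, GSH 1 mM, NADPH 0.5 mM, CHP 0.5 mM (final). 30-min cpd preincubation, RT. Ex340/Em450 read t=0, t=15 min.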

[4] = biological target: Phospholipid hydroperoxide glutathione peroxidase GPX4 (Homo sapiens) (UniProt P36969); test: Primary qHTS Assay for Inhibitors of Recombinant Selenoprotein Glutathione Peroxidase 4 (GPX4) (AID 1845192); settings: outcome: dose series up to 50 µM unless noted; also: nearly all actives have a fitted effect of over 65% in size; also: potency is read from the fitted curve at half-maximal effect; as to activity change, negative = inhibition: % is scaled to controls: 0 for no effect and ±100 for the full control effect
Sequence of Phospholipid hydroperoxide glutathione peroxidase GPX4 (Homo sapiens) (P36969 whole entry, looked up): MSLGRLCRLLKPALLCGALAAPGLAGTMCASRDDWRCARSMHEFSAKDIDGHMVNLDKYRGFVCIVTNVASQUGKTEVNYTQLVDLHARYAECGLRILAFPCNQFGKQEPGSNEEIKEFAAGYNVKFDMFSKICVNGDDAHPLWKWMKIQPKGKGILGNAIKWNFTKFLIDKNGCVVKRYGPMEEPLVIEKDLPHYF
Outline: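 qHTS, GR-coupled: GPX4 200 nM + cpd 30 min RT → GSH 1 mM, NADPH 0.5 mM, GR 100 nM → CHP 0.5 mM start; fluor 340/450 at t0 and t15 min; no-enzyme wells as control.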

[5] = qHTS drug screen for cell cycle checkpoint inhibitors in PARPi-resistant BRCA-mutant ovarian cancer cell lines. (AID 1963452; calls by dose curve; also: potency is read from the fitted curve at half-maximal effect); settings: PEO1/OlaR viability, CellTiter-Glo luminescence, 96 h; for Z-AUC: stronger effect = lower value
Outline: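 PEO1, PEO4 and PEO1/OlaR ovarian cancer cells, 600 per well, exposed 96 h at 37C to a dilution series. Viability read by CellTiter-Glo luminescence, normalized to DMSO and empty wells; activity summarized as Z-AUC.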

[6] = qHTS assay to identify inhibitors of the type 1 interferon - major histocompatibility complex class I in skeletal muscle: Counter screen cell viability and HiBit confirmation (AID 1347412); settings: iHSKM muscle cells + IFN-b, HiBiT or CellTiter-Glo, 24 h; for activity change, negative = inhibition: at 45.9 µM (top of the series); also: potency is read from the fitted curve at half-maximal effect; as to activity change, negative = inhibition: % is scaled to controls: 0 for no effect and ±100 for the full control effect; as to all read-outs here: nearly all actives have a fitted effect of over 60% in size
Outline: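 Human myoblast knock-in line, 4.0 ng/ml IFN-beta stimulation, 24 h compound treatment. Endpoints: HiBiT lytic luminescence (HLA-B level) and CellTiter Glo (ATP). Dosing 12 concentrations, 3-fold steps, 46 uM highest final.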

[7] = qHTS to identify inhibitors of the type 1 interferon - major histocompatibility complex class I in skeletal muscle: primary screen against the NCATS Mechanism Interrogation Plate v5.0 (MIPE) Libary (AID 1347411); also: nearly all actives have a fitted effect of over 65% in size; also: potency is read from the fitted curve at half-maximal effect;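 as to activity change, negative = inhibition: plate controls were vehicle for no effect and reference inhibitor for full effect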
Outline: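 Luminescence from CRISPR HiBit-tagged endogenous HLA-B in human myoblasts reported MHC class I level after 24 h of IFN-beta (4 ng/ml) plus compound. Compounds ran as 11-point 1:3 series, top 46 uM final.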

[8] = measured here: PEO1 parental Z-AUC

SMILES	Potency [1]	Potency [2]	Potency [3]	Potency [4]	Z-AUC [5]	Z-AUC [5, 8]	Z-AUC ([5]; measured here: PEO4 Z-AUC)	Potency ([6]; HiBiT)	activity change, negative = inhibition ([6]; Viability)	activity change, negative = inhibition ([6]; HiBiT)	Potency ([6]; Viability)	Potency [7]	Potency [5]
CN(C)Cc1ccc(S(=O)(=O)n2ccc(/C=C/C(=O)NO)c2)cc1	1.86 µM (active)	1.86 µM (active)	inactive	inactive	0.736 (inactive)	1.02	1.35	7.01 µM (active)	-5.13% (inactive)				
COc1cc(=C2C=c3ccccc3=N2)[nH]/c1=C/c1[nH]c(C)cc1C	inactive	inactive	inactive		0.716 (inactive)	0.368	1.02			-23.6% (inactive)	1.25 µM (active)		
CC(C)(c1ccc(OCC(O)CO)cc1)c1ccc(OCC(O)CCl)cc1 (configuration not stated)				inactive	1.33 (inactive)	0.733	1.22					inactive	
CC(=O)c1ccc2c(c1)c1cc(C(C)=O)ccc1n2CCNC(C)C	0.742 µM (active)	0.662 µM (active)		16.1 µM (active)		-1.63	-1.42	1.11 µM (active)	-5.98% (inactive)				1.55 µM (active)
CC(C)n1c(/C=C/[C@H](O)C[C@H](O)CC(=O)O)c(-c2ccc(F)cc2)c2ccccc21			inactive	inactive	1.2 (inactive)	1.21	1.13					inactive	
C/C=C1\NC(=O)[C@H]2CSSCCC=C[C@H](CC(=O)N[C@H](C(C)C)C(=O)N2)OC(=O)[C@H](C(C)C)NC1=O								0.0004 µM (active)	-27.6% (inactive)				
Cc1cc2cc(Oc3ccnc(Nc4cccc(CS(=O)(=O)NCCN(C)C)c4)n3)ccc2[nH]1	8.33 µM (active)	5.9 µM (active)	inactive	inactive	0.517 (inactive)	0.192	0.0861	22.2 µM (active)	-27.6% (inactive)				
CN1CCN(c2ccc(Nc3ncc4cc(C#N)c(=O)n(C5CCCC5)c4n3)cc2)CC1	0.59 µM (active)	0.525 µM (active)	inactive	inactive	-0.464 (inactive)	0.47	0.542	9.91 µM (active)	-23.1% (inactive)				
C[C@@H](O)[C@@H](C)Oc1nc(Nc2ccc(S(=N)(=O)C3CC3)cc2)ncc1C(F)(F)F (some centres not stated)			inactive	inactive	-1.04 (inactive)	-0.0707	-0.563					20.8 µM (active)	
CC[C@@H](Oc1cccc(CN(CCCOc2ccc(OC)cc2)c2nc3ccccc3o2)c1)C(=O)O			inactive		1.26 (inactive)	0.312	0.341					inactive	
